Results reported in PubChem BioAssay (NCATS).
Inconclusive results are not listed. A number with no mark means an inactive call. Active and inactive are the calls of the source. The call rests on the fitted dose curve; in most records, active means well fitted cell-killing curve with a large enough effect; inconclusive means small, poorly fitted or top-dose-only effect, or effect the other way; inactive means no such curve, though single readings can be large or run the other way.

Experiment: Quantitative High-Throughput drug screen in 47 multiple myeloma cell lines against the NCATS MIPE library collection: H1112_PLB cell viability assay (AID 1918967; further: nearly all actives have a fitted effect of over 30% in size)
Conditions: H1112 myeloma cells viability, ATP luminescence, 48 h; series mostly up to 45.8 µM; viability: at the top concentration
From the text: PI: Beverly A. Mock Ph.D.
Laboratory of Cancer Biology and Genetics,
Center for Cancer Research, National Cancer Institute,
National Institute of Health, Bethesda, Maryland
Drug resistance and disease progression are common in multiple myeloma (MM) patients, underscoring the need for new therapeutic combinations. […] We hypothesized that effective combinations would reduce MYC expression and enhance p16 activity. […] These preclinical data identify potentially useful drug combinations for evaluation in drug-resistant MM and reveal potential mechanisms of combined drug sensitivity.
Described herein is the primary MIPE qHTS used to cherrypick compounds. Validated compounds were then further tested for potential synergistic activiy.
[1] Peat TJ, Gaikwad SM, Dubois W, Gyabaah-Kessie N, Zhang S, Gorjifard S, Phyo Z, Andres M, Hughitt VK, Simpson RM, Miller MA, Girvin AT, Taylor A, Williams D, D'Antonio N, Zhang Y, Rajagopalan A, Flietner E, Wilson K, Zhang X, Shinn P, Klumpp-Thomas C, McKnight C, Itkin Z, Chen L, Kazandijian D, Zhang J, Michalowski AM, Simmons JK, Keats J, Thomas CJ, Mock BA. Drug combinations identified by high-throughput screening promote cell cycle transition and upregulate Smad pathways in myeloma. Cancer Lett. 2023 Aug 1;568:216284. doi: 10.1016/j.canlet.2023.216284. Epub 2023 Jun 24. PMID: 37356470; PMCID: PMC10408729.
SEQUENCE No. (e.g., 1, 2, 3, etc.); […] (e.g., Cells, Incubation, Reagent, etc.); VALUE and DESCRIPTION.
1; Cells; 5 uL; white, solid bottom 1536-well Greiner assay plate.
2; Compounds; 23 nL; Kalypsis pin tool (Wako USA) equipped with a 1536-well pin head to transfer to the assay plates.
3; Incubation; 48 hours; 37C incubation.
4; Reagent;5uL; CellTiter Glo (Promega).
5; Detector; 425V; Luminescence; Viewlux PerkinElmer.
NOTES (numbers refer to Sequence numbers above)
1. The cell-based screening methods employed in this study were like those previously published. Briefly, the corresponding myeloma cell lines were screened in 1,536-well plates with 500 cells, 5-uL per well for inhibition of cell viability (assessed by measuring ATP levels with CellTiterGlo).
2. NCATS MIPE 4.0 library of approved and investigational drugs were added using the Kalypsis pin tool. Wells treated with DMSO only for 100% viability and media only wells for 0% viability were used as controls.
3. The assay plates were covered and incubated for 48 hours in a 37C, 5% CO2 incubator with controlled humidity.
4. After 48 hours, CellTilter-GloTM luminescent substrate mix (Promega) reagent was added to the assay plate and plates we incubated for 5 min at room temperature.
5. Signal was measured as median relative luminescence units on a ViewLux (PerkinElmer) multiplate reader.
[1] Heske CM, Davis MI, Baumgart JT, Wilson K, Gormally MV, Chen L, Zhang X, Ceribelli M, Duveau DY, Guha R, Ferrer M, Arnaldez FI, Ji J, Tran HL, Zhang Y, Mendoza A, Helman LJ, Thomas CJ. Matrix Screen Identifies Synergistic Combination of PARP Inhibitors and Nicotinamide Phosphoribosyltransferase (NAMPT) Inhibitors in Ewing Sarcoma. Clin Cancer Res. 2017 Dec 1;23(23):7301-7311. doi: 10.1158/1078-0432.CCR-17-1121. Epub 2017 Sep 12. PMID: 28899971; PMCID: PMC6636827.
Potency means the concentration at half of the fitted maximal effect.

| Structure (SMILES) | viability | Potency |
| --- | --- | --- |
| O=C(O)c1cn(C2CC2)c2cc(N3CCNCC3)c(F)cc2c1=O | 130% |  |
| Cc1ncc([N+](=O)[O-])n1CCO | 127% |  |
| COC(=O)Nc1nc2ccc(C(=O)c3ccccc3)cc2[nH]1 |  | 2.64 µM (active) |
| Oc1c(Cl)cc(Cl)c2cccnc12 |  | 11.8 µM (active) |
| CNCC[C@H](Oc1cccc2ccccc12)c1cccs1 |  | 2.35 µM (active) |
| Cc1onc(-c2ccccc2Cl)c1C(=O)N[C@@H]1C(=O)N2[C@@H]1SC(C)(C)[C@@H]2C(=O)O | 113% |  |
| O=C(O)c1cc(=O)[nH]c(=O)[nH]1 | 117% |  |
| N[C@@H](Cc1ccc(O)c(O)c1)C(=O)O | 118% |  |
| CC(C(=O)O)c1ccc2c(c1)CC(=O)c1ccccc1S2 (stereo not given) | 108% |  |
| CC(C)(C)NC(=O)[C@H]1CC[C@H]2[C@@H]3CC[C@H]4NC(=O)C=C[C@]4(C)[C@H]3CC[C@]12C |  | 1.18 µM (active) |
| Cc1noc(NS(=O)(=O)c2ccc(N)cc2)c1C | 115% |  |
| COc1cc(NS(=O)(=O)c2ccc(N)cc2)nc(OC)n1 | 106% |  |
| O=C(O)CSCC(=O)NC1CCSC1=O (stereo not given) | 109% |  |
| CC(=O)CC(c1ccccc1)c1c(O)c2ccccc2oc1=O (stereo not given) | 121% |  |
| C[C@@H](NCCCc1cccc(C(F)(F)F)c1)c1cccc2ccccc12 | 105% |  |
| CCOC(=O)c1ccc(OC(=O)CCCCCN=C(N)N)cc1 | 108% |  |
| CC1=NN(c2ccccc2)C(=O)C1 | 122% |  |
| C[C@]12C=CC(=O)C=C1CC[C@@H]1[C@@H]2C(=O)C[C@@]2(C)[C@H]1CC[C@]2(O)C(=O)CO | 141% [at 23.2 µM] |  |
| Nc1nc(N)nc(-c2cc(Cl)ccc2Cl)n1 | 105% |  |
| CN(Cc1cc(Br)cc(Br)c1N)C1CCCCC1 | 110% |  |

| Structure (SMILES) | viability | Potency |
| --- | --- | --- |
| OC(Cn1cncn1)(Cn1cncn1)c1ccc(F)cc1F | 119% |  |
| CN1CCCC(n2nc(Cc3ccc(Cl)cc3)c3ccccc3c2=O)CC1 (stereo not given) |  | 1.87 µM (active) |
| O=C(O)c1cccnc1 | 126% |  |
| CC(C)NCC(O)c1ccc(NS(C)(=O)=O)cc1 (stereo not given) | 132% |  |
| CCCCc1oc2ccc(NS(C)(=O)=O)cc2c1C(=O)c1ccc(OCCCN(CCCC)CCCC)cc1 |  | 18.7 µM (active) |
| C#CCN[C@@H]1CCc2ccccc21 | 87.3% |  |
| Cc1nnc(NS(=O)(=O)c2ccc(N)cc2)s1 | 114% |  |
| CN(C)CCc1c[nH]c2ccc(CS(=O)(=O)N3CCCC3)cc12 | 100% |  |
| O=C(NCC1CN(c2ccc(N3CCOCC3=O)cc2)C(=O)O1)c1ccc(Cl)s1 (stereo not given) | 100% |  |
| COc1cc(NCc2ccc3nc(N)nc(N)c3c2C)cc(OC)c1OC |  | 2.64 µM (active) |
| Cn1nnc2c(C(N)=O)ncn2c1=O | 130% |  |
| CC1=C(C(=O)O)N2C(=O)[C@@H](NC(=O)C(N)c3ccccc3)[C@H]2SC1 (stereo not given in full) | 99.1% |  |
| CC(C)(C)C(=O)OCOP(=O)(COCCn1cnc2c(N)ncnc21)OCOC(=O)C(C)(C)C |  | 3.72 µM (active) |
| CO[C@@]12[C@H](COC(N)=O)C3=C(C(=O)C(C)=C(N)C3=O)N1C[C@@H]1N[C@@H]12 |  | 23.5 µM (active) |
| CN1CCN(c2c(F)cc3c(=O)c(C(=O)O)cn4c3c2OCN4C)CC1 | 113% |  |
| Cc1cc(NS(=O)(=O)c2ccc(N)cc2)no1 | 105% |  |
| CC(=O)[C@H]1CC[C@H]2[C@@H]3CC=C4C[C@@H](O)CC[C@]4(C)[C@H]3CC[C@]12C | 89.4% |  |
| CCOCC(O)COc1ccc(NC(=O)CC[S+](C)C)cc1 (stereo not given) | 108% |  |
| CCN(CC)CC#CCOC(=O)C(O)(c1ccccc1)C1CCCCC1 (stereo not given) | 104% |  |
| O=S(=O)(c1cccc2cnccc12)N1CCCNCC1 |  | 16.6 µM (active) |
